In PubChem BioAssay AID2279 (Southern Research Specialized Biocontainment Screening …, 2010):
Potency and affinity values are given separately. Activity calls are given as the source filed them. No rule for the calls is given here.

experiment: CCR5-tropic HIV-1 fusion blockers – cell-based, CCR5-tropic Env, dose response (AID 2279); details: CCR5-tropic HIV-1 Env, reporter read-out; series mostly up to 50 µM

outcome, inactive:
O=C(O)C1Nc2c(cccc2C(F)(F)F)C2C=CCC12 (centres undefined), CCCOc1ccc(C2C(C(=O)c3cc4ccccc4o3)=C(O)C(=O)N2c2cc(C)on2)cc1 (centres undefined), COc1ccc(NS(=O)(=O)c2ccc3c(c2)[C@H]2C=CC[C@H]2[C@@H](c2ccc(C(=O)O)cc2)N3)cc1, O=C(O)/C=C/C(=O)Nc1ccc(C2(c3ccc(NC(=O)/C=C/C(=O)O)cc3)c3ccccc3-c3ccccc32)cc1, O=C(CCN1C(=O)/C(=C/c2ccccc2Cl)SC1=S)Nc1ccccc1C(=O)O, COc1cc(/C=C2/C(=O)NN(c3ccc(Cl)cc3)C2=O)ccc1OC(=O)c1ccco1, O=C(O)CN1C(=O)/C(=C\c2cc(Br)ccc2OCc2ccc(Cl)cc2)SC1=S, Cc1ccc(F)c(NC(=O)/C(C#N)=C(\O)c2ccc(C(C)(C)C)cc2)c1, Cc1ccccc1N/N=C/c1sc(=O)n(Cc2cccc(C(=O)O)c2)c1Cl, O=C1N=c2ccc(Br)cc2=C1c1sc(=S)n(NS(=O)(=O)c2ccccc2)c1O, O=C(O)c1cccc(-n2cccc2/C=C2/NC(=O)N(c3ccc(Cl)cc3)C2=O)c1, O=C(NCCc1ccccc1)c1ccc2c(=O)[nH]c3c(C(=O)NCC4CCCO4)sc(=S)n3c2c1 (centres undefined), CC(C)c1ccc(OCC(=O)Nc2cccc(C(=O)Nc3ccccc3C(=O)O)c2)cc1, COc1cc(/C=C2/C(=O)NN(c3ccc(C)c(Cl)c3)C2=O)cc([N+](=O)[O-])c1O, COc1ccc(C(=O)COC(=O)c2ccccc2NS(=O)(=O)c2ccc(O)c([N+](=O)[O-])c2)cc1, CC(C)CS(=O)(=O)C1=NSC2=NC(=O)/C(=C\c3ccc(OC(=O)c4ccco4)cc3)C(=N)N21, O=C(O)/C(CC(=O)c1ccc(Cl)cc1)=N/Nc1ccc([N+](=O)[O-])cc1[N+](=O)[O-], O=C(N/N=C/c1cc(Cl)cc([N+](=O)[O-])c1O)c1ccccc1NS(=O)(=O)c1cccs1, COc1ccc(C(=O)Nc2ccccc2C(=O)O)cc1NC(=O)C(c1ccccc1)c1ccccc1, Cc1cc(C)c2nc(N3C(=O)C(O)=C(C(=O)c4ccco4)C3c3ccco3)sc2c1 (centres undefined), O=C(NN1C(=O)/C(=C\c2ccc(O)c([N+](=O)[O-])c2)SC1=S)c1ccccc1Cl, COc1ccc2c(c1)cc(C(=O)N/N=C/c1c(O)c(C(=O)O)cc3ccccc13)n2C, COc1ccc(N=C2S/C(=C\c3ccc(OCC(=O)O)cc3)C(=O)N2CCc2c[nH]c3ccccc23)cc1, O=C(O)CSc1ncnc2c1sc1nc(-c3ccccc3)c3c(c12)CCC3, O=C(CCN1C(=O)/C(=C/c2ccco2)SC1=S)Nc1ccc(C(=O)O)c(O)c1, Cc1noc(NS(=O)(=O)c2ccc(NC(=O)Nc3ccc(Cl)c(Cl)c3)cc2)c1C, N#Cc1c(-c2ccccc2)nc(SCC(=O)N2c3ccccc3Sc3ccccc32)[nH]c1=O, CCOc1cc(/C=N/NC(=O)c2ccc(-c3csc(Nc4ccc(C)cc4)n3)cc2)ccc1OCC(=O)O, O=C(O)CSc1cc(C(=O)c2ccccc2O)cn2c(=O)c3c4c(sc3nc12)CCCC4, N#Cc1c(-c2cccs2)nc(SCc2ccc(Cl)cc2)[nH]c1=O, CCc1nnc(NS(=O)(=O)c2ccc(NC(=O)/C=C/c3ccccc3Cl)cc2)s1, O=C(O)CSc1nc(-c2ccc(Cl)cc2)nc2c1oc1ccccc12, O=C(O)c1ccc(-c2ccc(/C=C3\NC(=O)N(Cc4ccc(Cl)cc4)C3=O)o2)cc1Cl, COc1cc(NS(=O)(=O)c2ccc(NC(=S)NC(=O)c3sc4ccccc4c3Cl)cc2)nc(OC)n1
